# Source: PubChem BioAssay (NCATS)
# Where “and” joins values, the source holds several entries; their conditions need not be identical. Equal entries are not always repeated. Inconclusive results are not listed. A call without a number means that no potency is given here. Unmarked numbers belong to inactive results. Calls of active or inactive are those of the source. Unless noted, calls follow the shape of the dose curve; as a rule, active = well fitted curve in the direction sought with a large enough effect; inconclusive = small, poorly fitted or top-dose-only effect, or another doubt; inactive = no such curve, though single readings can be large; an effect the other way counts as inactive or inconclusive.
# Legend:
# [1] = biological target: Calcium and integrin-binding protein 1 (Homo sapiens) (UniProt Q99828); experiment: Primary qHTS for Identification of Calcium Integrin Binding Protein 1 (CIB1) Competitor (AID 1508620); conditions: CIB1-GST / FITC-alphaIIb peptide fluorescence polarization; series mostly up to 114 µM;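 also: GST tagged CIB1 binding a fluorescein labelled alphaIIb integrin peptide tracer; top concentration of the series differs between compounds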
# How it was run: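 Fluorescence polarization competition: GST-tagged CIB1 (1 uM final) preincubated with compound 15 min at room temperature, then FITC-labelled alphaIIb peptide (100 nM final) added. After 15 min at room temperature, polarization read at Ex 480/Em 540.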
# [2] = Primary qHTS for inhibitors of nuclear receptor binding SET domain protein 2 (NSD2) in an RCH-ACV wild type WT cells (2C) (AID 1645877); conditions: RCH-ACV NSD2 WT (2C) viability, CellTiter-Glo, 72 h; series mostly up to 44.9 µM; also: nearly all actives have a fitted effect of over 70% in size; also: potency is read from the fitted curve at half-maximal effect
# [3] = biological target: Cytochrome P450 2D6 (Homo sapiens) (UniProt P10635); experiment: Cytochrome P450 family 2 subfamily D member 6 (CYP2D6) small molecule antagonists: luciferase biochemical (cell-free) qHTS assay (AID 1645840; active = well fitted curve in the direction sought with a large enough effect in the repeat runs; an effect the other way counts as inactive or inconclusive; also: nearly all actives have a fitted effect of over 55% in size; also: potency is read from the fitted curve at half-maximal effect); conditions: P450-Glo CYP2D6 enzyme, luciferin luminescence, 1 h; series mostly up to 57.4 µM
# How it was run: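 P450-Glo luminescent screen: recombinant CYP2D6 enzyme–proluciferin substrate mix preincubated with compound 10 min at room temperature, then NADPH regeneration added for 1 h at room temperature. Detection reagent added for 20 min; luciferin light read as relative luminescence units.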
# [4] = biological target: Cytochrome P450 2C9 (Homo sapiens) (UniProt P11712); experiment: Cytochrome P450 family 2 subfamily C member 9 (CYP2C9) small molecule antagonists: luciferase biochemical (cell-free) qHTS assay (AID 1645842; active = well fitted curve in the direction sought with a large enough effect in the repeat runs; an effect the other way counts as inactive or inconclusive; also: nearly all actives have a fitted effect of over 55% in size; also: potency is read from the fitted curve at half-maximal effect); conditions: P450-Glo CYP2C9 enzyme assay, luciferin luminescence; series mostly up to 57.4 µM
# How it was run: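 Luminescence, after 20 min with luciferin detection reagent, reflected CYP2C9 turnover during a 1 h NADPH-driven reaction at 37C. Enzyme-substrate mix contained 0.4% bovine serum albumin and was preincubated with compound 10 min at room temperature.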
# [5] = Primary qHTS for small molecule stabilizers of the endoplasmic reticulum resident proteome: Secreted ER Calcium Modulated Protein (SERCaMP) assay (AID 1508630); conditions: SH-SY5Y GLuc-SERCaMP (Gaussia luciferase released on ER calcium loss) secretion, thapsigargin, luminescence; series mostly up to 38.4 µM
# How it was run: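 GLuc-SERCaMP-expressing SH-SY5Y cells, pretreated 16 h with compound, are challenged with thapsigargin to empty ER calcium stores; after 4 h, coelenterazine is added directly to the medium and luminescence is imaged.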
# [6] = biological target: Rap guanine nucleotide exchange factor 3 (Homo sapiens) (UniProt O95398); experiment: Confirmatory qHTS for antagonist of cAMP-regulated guanine nucleotide exchange factor 3 (EPAC1) (AID 1645880); conditions: EPAC1 Rap1B-BODIPY-GDP exchange, fluorescence; series mostly up to 115 µM; also: nearly all actives have a fitted effect of over 55% in size
# How it was run: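 Nucleotide exchange uses 100 nM EPAC1, 250 nM RAP1B-BODIPY-GDP and 50 uM GDP, with compounds in a concentration-titration series. After 5 min at room temperature, fluorescence (480 nm ex/540 nm em) is read every 5 min for 30 min. Data are normalized to control ATA and DMSO.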
# [7] = biological target: Rap guanine nucleotide exchange factor 3 (Homo sapiens) (UniProt O95398); experiment: Confirmatory qHTS for agonist of cAMP-regulated guanine nucleotide exchange factor 3 (EPAC1) (AID 1645881); conditions: EPAC1 Rap1B BODIPY-GDP exchange fluorescence, 100% = cAMP control response; series mostly up to 154 µM;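 also: EPAC1 catalysed release of BODIPY-GDP from Rap1B seen as fluorescence loss; nearly all actives have a fitted effect of over 75% in size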
# [8] = biological target: Rap guanine nucleotide exchange factor 4 (Homo sapiens) (UniProt Q8WZA2); experiment: Confirmatory qHTS for agonist of cAMP-regulated guanine nucleotide exchange factor 4 (EPAC2) (AID 1645884); conditions: EPAC2 GEF activity, Rap1B-BODIPY-GDP fluorescence, percent relative to cAMP agonist control; series mostly up to 154 µM;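 also: nucleotide exchange releases bodipy-GDP from Rap1 and this lowers its fluorescence; nearly all actives have a fitted effect of over 65% in size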
# [9] = biological target: Rap guanine nucleotide exchange factor 4 (Homo sapiens) (UniProt Q8WZA2); experiment: Confirmatory qHTS for antagonist of cAMP-regulated guanine nucleotide exchange factor 4 (EPAC2) (AID 1645885); conditions: EPAC2 Rap1B-BODIPY-GDP exchange fluorescence, biochemical; series mostly up to 114 µM; also: nearly all actives have a fitted effect of over 25% in size
# [10] = Primary qHTS for inhibitors of nuclear receptor binding SET domain protein 2 (NSD2) in an isogenic RCH-ACV NSD2 p.E1099K mutant (9B) (AID 1645876); conditions: RCH-ACV (leukaemia line) NSD2 E1099K (9B) viability, CellTiter-Glo, 72 h; series mostly up to 44.9 µM; also: nearly all actives have a fitted effect of over 70% in size; also: potency is read from the fitted curve at half-maximal effect
# Sequence of Cytochrome P450 2D6 (Homo sapiens) (P10635 whole entry, looked up): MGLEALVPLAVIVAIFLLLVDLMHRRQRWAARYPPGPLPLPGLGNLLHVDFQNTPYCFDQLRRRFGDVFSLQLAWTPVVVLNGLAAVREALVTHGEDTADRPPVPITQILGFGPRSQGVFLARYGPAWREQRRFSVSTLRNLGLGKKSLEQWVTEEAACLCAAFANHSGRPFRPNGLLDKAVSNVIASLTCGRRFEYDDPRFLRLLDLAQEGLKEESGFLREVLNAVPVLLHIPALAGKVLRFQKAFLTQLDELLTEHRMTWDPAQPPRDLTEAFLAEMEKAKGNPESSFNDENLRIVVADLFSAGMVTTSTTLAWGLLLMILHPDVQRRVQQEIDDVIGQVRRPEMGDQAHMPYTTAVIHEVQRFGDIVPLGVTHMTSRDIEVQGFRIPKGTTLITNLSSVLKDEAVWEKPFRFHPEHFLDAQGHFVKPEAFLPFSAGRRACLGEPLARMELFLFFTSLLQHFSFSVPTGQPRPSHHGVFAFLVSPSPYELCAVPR
# Sequence of Calcium and integrin-binding protein 1 (Homo sapiens) (Q99828 whole entry, looked up): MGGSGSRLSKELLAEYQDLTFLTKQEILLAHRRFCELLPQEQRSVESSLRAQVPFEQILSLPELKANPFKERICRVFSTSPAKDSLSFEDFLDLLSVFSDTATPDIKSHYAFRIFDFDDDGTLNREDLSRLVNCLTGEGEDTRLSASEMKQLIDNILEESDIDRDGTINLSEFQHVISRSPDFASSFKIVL
# Sequence of Cytochrome P450 2C9 (Homo sapiens) (P11712 whole entry, looked up): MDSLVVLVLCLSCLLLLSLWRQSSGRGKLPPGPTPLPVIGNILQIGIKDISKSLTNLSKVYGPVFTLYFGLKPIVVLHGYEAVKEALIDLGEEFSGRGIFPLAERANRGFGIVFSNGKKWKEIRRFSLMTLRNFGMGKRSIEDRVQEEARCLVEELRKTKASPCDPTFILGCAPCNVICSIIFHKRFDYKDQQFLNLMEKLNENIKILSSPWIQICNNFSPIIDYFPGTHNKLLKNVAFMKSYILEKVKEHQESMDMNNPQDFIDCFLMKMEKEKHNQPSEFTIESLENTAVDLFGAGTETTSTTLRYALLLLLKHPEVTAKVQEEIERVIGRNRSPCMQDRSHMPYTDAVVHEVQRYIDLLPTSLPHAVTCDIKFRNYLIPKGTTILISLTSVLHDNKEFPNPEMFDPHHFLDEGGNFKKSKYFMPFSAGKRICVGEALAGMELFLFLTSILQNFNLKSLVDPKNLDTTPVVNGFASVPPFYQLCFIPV
# Sequence of Rap guanine nucleotide exchange factor 4 (Homo sapiens) (Q8WZA2 whole entry, looked up, the tested form may be a part): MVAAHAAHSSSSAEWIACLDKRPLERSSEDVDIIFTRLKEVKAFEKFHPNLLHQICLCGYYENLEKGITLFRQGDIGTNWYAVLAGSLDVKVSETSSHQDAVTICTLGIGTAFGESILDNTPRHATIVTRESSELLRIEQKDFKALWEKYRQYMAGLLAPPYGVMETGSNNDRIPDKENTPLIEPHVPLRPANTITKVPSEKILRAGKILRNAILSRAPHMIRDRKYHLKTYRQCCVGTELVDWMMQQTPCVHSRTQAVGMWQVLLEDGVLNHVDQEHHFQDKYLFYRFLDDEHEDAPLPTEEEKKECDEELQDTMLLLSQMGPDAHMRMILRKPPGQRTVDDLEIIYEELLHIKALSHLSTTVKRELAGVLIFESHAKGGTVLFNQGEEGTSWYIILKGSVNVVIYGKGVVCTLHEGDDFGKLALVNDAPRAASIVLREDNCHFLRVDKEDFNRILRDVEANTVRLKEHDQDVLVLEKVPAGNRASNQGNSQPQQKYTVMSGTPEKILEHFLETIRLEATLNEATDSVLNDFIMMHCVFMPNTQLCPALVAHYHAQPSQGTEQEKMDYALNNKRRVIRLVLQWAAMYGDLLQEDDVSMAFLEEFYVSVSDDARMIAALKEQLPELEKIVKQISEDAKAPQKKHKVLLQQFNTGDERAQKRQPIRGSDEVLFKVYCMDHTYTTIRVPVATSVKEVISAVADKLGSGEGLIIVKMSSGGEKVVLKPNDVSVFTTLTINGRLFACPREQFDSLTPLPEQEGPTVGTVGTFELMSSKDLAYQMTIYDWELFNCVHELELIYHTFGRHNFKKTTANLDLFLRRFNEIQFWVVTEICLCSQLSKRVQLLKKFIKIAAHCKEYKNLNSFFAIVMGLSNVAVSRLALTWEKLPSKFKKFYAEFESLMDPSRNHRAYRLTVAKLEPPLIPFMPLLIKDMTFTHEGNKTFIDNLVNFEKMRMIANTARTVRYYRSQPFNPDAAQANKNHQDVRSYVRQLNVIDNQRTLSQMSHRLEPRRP
# Sequence of Rap guanine nucleotide exchange factor 3 (Homo sapiens) (O95398 whole entry, looked up): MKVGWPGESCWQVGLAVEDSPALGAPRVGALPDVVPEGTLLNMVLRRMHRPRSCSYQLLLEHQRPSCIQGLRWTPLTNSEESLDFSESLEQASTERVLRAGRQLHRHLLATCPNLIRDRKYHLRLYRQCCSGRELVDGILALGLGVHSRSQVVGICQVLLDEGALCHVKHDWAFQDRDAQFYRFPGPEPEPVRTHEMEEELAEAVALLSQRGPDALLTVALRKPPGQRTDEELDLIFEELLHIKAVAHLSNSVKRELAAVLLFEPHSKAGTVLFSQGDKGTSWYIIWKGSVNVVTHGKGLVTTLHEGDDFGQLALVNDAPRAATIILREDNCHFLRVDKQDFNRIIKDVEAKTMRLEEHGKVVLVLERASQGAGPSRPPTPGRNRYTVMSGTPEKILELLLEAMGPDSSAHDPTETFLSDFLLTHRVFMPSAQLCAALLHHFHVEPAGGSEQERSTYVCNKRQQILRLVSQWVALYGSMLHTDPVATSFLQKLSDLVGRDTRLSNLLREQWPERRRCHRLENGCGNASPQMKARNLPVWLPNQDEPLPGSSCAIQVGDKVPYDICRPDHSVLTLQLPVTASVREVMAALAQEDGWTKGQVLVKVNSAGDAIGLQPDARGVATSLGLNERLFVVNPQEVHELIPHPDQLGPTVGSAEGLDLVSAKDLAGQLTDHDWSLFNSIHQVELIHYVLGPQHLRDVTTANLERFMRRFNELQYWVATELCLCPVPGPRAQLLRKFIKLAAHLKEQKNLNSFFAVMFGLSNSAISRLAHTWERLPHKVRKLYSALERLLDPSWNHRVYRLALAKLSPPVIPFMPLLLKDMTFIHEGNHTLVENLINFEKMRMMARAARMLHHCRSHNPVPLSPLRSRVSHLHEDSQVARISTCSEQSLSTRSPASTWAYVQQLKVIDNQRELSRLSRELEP
structure (smiles),measurement,setting,value
CO[C@H]1O[C@@H]2O[C@@]3(C)CCC4[C@H](C)CCC([C@H]1C)[C@]42OO3 (stereo partly specified),Potency,[1],inactive
same,Potency,[2],6.49 µM (active)
O=C1C(c2[nH]c3ccc(S(=O)(=O)O)cc3c2O)=Nc2ccc(S(=O)(=O)O)cc21,Potency,[3],inactive
same,Potency,[4],inactive
Nc1c(CC(=O)O)cccc1C(=O)c1ccccc1,Potency,[3],inactive
CC1CCC(=O)CC(SCC(O)C(=O)O)CCC(=O)O1 (stereo unspecified),Potency,[1],inactive
same,Potency,[2],inactive
CC1(C)S[C@@H]2[C@H](NC(=O)C(C(=O)Oc3ccc4c(c3)CCC4)c3ccccc3)C(=O)N2[C@H]1C(=O)O (stereo partly specified),Potency,[3],inactive
CC(C)(CO)c1cc2cc(NC(=O)C3(c4ccc5c(c4)OC(F)(F)O5)CC3)c(F)cc2n1CC(O)CO (stereo unspecified),Potency,[1],inactive
same,Potency,[2],inactive
CC(C)c1cc(-c2ccc(F)c3ccccc23)nc(N)n1,Potency,[1],inactive
same,Potency,[2],inactive
CCC(=O)O,Potency,[3],inactive
same,Potency,[4],inactive
CCC(C)(OC(C)=O)C(=O)O[C@H]1[C@H](OC(C)=O)[C@]2(CO)[C@H](O)[C@H](O)[C@]3(C)C(=CCC4[C@@]5(C)CC[C@H](O[C@@H]6O[C@H](C(=O)O)[C@@H](O)[C@H](O[C@@H]7OC[C@H](O)[C@H](O[C@@H]8OC[C@H](O)[C@H](O)[C@H]8O)[C@H]7O)[C@H]6O[C@@H]6O[C@H](CO)[C@@H](O)[C@H](O)[C@H]6O)C(C)(C)C5CC[C@]43C)[C@@H]2CC1(C)C (stereo partly specified),"activity change, negative = inhibition",[1],5.33% [at 12.4 µM]
same,Potency,[2],2.44 µM (active)
CC(=O)c1c(C)cc2cccc(O)c2c1O[C@@H]1O[C@H](CO)[C@@H](O)[C@H](O)[C@H]1O,Potency,[1],inactive
same,Potency,[2],12.7 µM (active)
CCCC(CCC)C(N)=O,Potency,[3],inactive
C=C1C(=O)OC2C=C(C)CC/C=C(\CO)CC(O)C12 (stereo unspecified),Potency,[1],inactive
same,Potency,[2],20.5 µM (active)
C=C1CCCC2(C)CCC(C(C)(C)OC3OC(C)C(O)C(O)C3OC(=O)/C(C)=C\C)CC12 (stereo unspecified),Potency,[1],inactive
same,Potency,[2],10 µM (active)
COC(C)=O,Potency,[3],inactive
same,Potency,[4],inactive
O=C(OCCO)c1ccccc1O,Potency,[3],inactive
same,Potency,[4],inactive
CC(C)(O)C1Cc2c(ccc(C(=O)CCc3ccccc3)c2O)O1 (stereo unspecified),Potency,[1],inactive
same,Potency,[2],inactive
N#C/C(=C1\Nc2ccccc2S1)c1ccnc(NCCc2cccnc2)n1,Potency,[3],8.49 µM (active)
same,Potency,[4],0.239 µM (active)
C=C1C(=O)OC2C3=C(C)C(=O)CC3C(C)CC(O)C12 (stereo unspecified),Potency,[1],inactive
same,Potency,[2],14.5 µM (active)
O=S(=O)(O)Oc1ccc(C(c2ccc(OS(=O)(=O)O)cc2)c2ccccn2)cc1,Potency,[3],inactive
same,Potency,[4],inactive
C=C1C(=O)OC2CC(C)C(CCC(C)O)=CCC12 (stereo unspecified),Potency,[1],inactive
same,Potency,[2],16.3 µM (active)
O=S(O)CO,Potency,[3],inactive
Cc1c(O)cc2c(c1C)O[C@](C)(CCC[C@H](C)CCC[C@H](C)CCCC(C)C)CC2,Potency,[3],inactive
CCC(C)C(=O)Oc1cc(C)ccc1C1(COC(=O)C(C)C)CO1 (stereo unspecified),Potency,[1],inactive
same,Potency,[2],5.67 µM (active)
C=CS(=O)(=O)O,Potency,[3],inactive
NC(=O)C[C@@H](N)C(=O)O,outcome,[5],inactive
CC(O)C(C)n1ncn(-c2ccc(N3CCN(c4ccc(OCC5COC(Cn6cncn6)(c6ccc(Cl)cc6Cl)O5)cc4)CC3)cc2)c1=O (stereo unspecified),Potency,[1],inactive
same,Potency,[2],inactive
C=C(C(=O)OC)[C@@H]1CC=C2C=CC(=O)[C@H](C)[C@@]2(C)C1,Potency,[1],inactive
same,Potency,[2],20.5 µM (active)
CC(C)=CCc1cc2c(cc1O)OC[C@H]1c3ccc(O)cc3O[C@@H]21,Potency,[1],inactive
same,Potency,[2],14.2 µM (active)
CC[C@H](C)/C=C(C)/C=C/C1=CC2=C(Cl)C(=O)[C@](C)(O)[C@H](OC(C)=O)[C@H]2CO1,Potency,[1],inactive
same,Potency,[2],10.1 µM (active)
CC(=O)S[C@@H]1CC2=CC(=O)CC[C@]2(C)[C@H]2CC[C@@]3(C)[C@@H](CC[C@@]34CCC(=O)O4)[C@H]12,Potency,[6],inactive
same,outcome,[7],inactive
same,outcome,[8],inactive
same,Potency,[9],inactive
CCn1nc(C2CCN(C(=O)CCO)CC2)nc1-c1cnc(N)c(-c2nnc(C(C)(C)C)o2)n1,Potency,[10],164 nM (active) and 296 nM (active)
same,Potency,[2],64.9 nM (active) and 263 nM (active)
CC1OC2OC(=O)C3(C)CC4C5(CO5)C5=CC(=O)OC(C)(C)C5=CC(=O)C4(C)C(C1=O)C23 (stereo unspecified),Potency,[2],8.93 µM (active)
Cc1sc2c(c1C)C(c1ccc(Cl)cc1)=N[C@@H](CC(=O)Nc1ccc(OCCOCCOCCOCCNc3cccc4c3C(=O)N(C3CCC(=O)NC3=O)C4=O)cc1)c1nnc(C)n1-2 (stereo partly specified),Potency,[10],4 nM (active) and 10.5 nM (active)
same,Potency,[2],3.2 nM (active) and 14.8 nM (active)
C=C(C)C(=O)OC1CC2(C)OC(=CC2=O)C(=C)CC2OC(=O)C(=C)C12 (stereo unspecified),Potency,[10],0.8 µM (active)
same,Potency,[2],0.253 µM (active)
Nc1nc2c(ncn2C2OC3COP(=O)(O)OC3C2O)c(=O)[nH]1 (stereo unspecified),Potency,[10],inactive
same,Potency,[2],inactive
C=C1C(=O)O[C@H]2C3=C(C)CCC[C@]3(C)C(=O)C[C@@H]12,Potency,[10],1.83 µM (active)
same,Potency,[2],1.29 µM (active)
C=C1C(=O)O[C@@H]2C(OC(=O)/C(C)=C\C)/C(C)=C\C(=O)/C=C(\C)C[C@H](O)[C@@H]12 (stereo partly specified),Potency,[10],2.26 µM (active)
same,Potency,[2],1.6 µM (active)
C=C1C(=O)OC2/C=C(\C)CC/C=C(\C)CC(OC(C)=O)C12 (stereo unspecified),Potency,[10],12.9 µM (active)
same,Potency,[2],6.49 µM (active)
C=C(C)C(=O)OC1CC(CO)CCC/C(CO)=C/C2OC(=O)C(=C)C21 (stereo unspecified),Potency,[10],2.53 µM (active)
same,Potency,[2],2.01 µM (active)
CN(C)CCOC(C)(c1ccccc1)c1ccc(Cl)cc1 (stereo unspecified),Potency,[10],11.5 µM (active)
same,Potency,[2],10.3 µM (active)
COc1cc(S(C)(=O)=O)ccc1Nc1nc2ccc(-c3ccc(NC(=O)[C@H](C)c4ccc(F)cc4)cc3)cn2n1,Potency,[10],0.742 µM (active)
same,Potency,[2],0.417 µM (active)
C=CC(C)(C)C12CC3C(=O)N4C(CC5(C(C)(C)C=C)c6ccccc6NC45)C(=O)N3C1Nc1ccccc12 (stereo unspecified),Potency,[10],inactive
same,Potency,[2],inactive
COc1cc(O)c2c(c1)/C=C/C[C@H](O)[C@H](O)C(=O)/C=C\C[C@H](C)OC2=O,Potency,[10],2.06 µM (active) and 2.58 µM (active)
same,Potency,[2],1.46 µM (active) and 1.83 µM (active)
Cn1ccc(NC(=O)c2cc(Oc3ccc(C(=O)N4CCC4)c(F)c3)c3c(c2)OC(C)(C)C3)n1,Potency,[10],inactive
same,Potency,[2],inactive
C=C1C(=O)O[C@@H]2[C@H]3C(C)=CC(=O)C3=C(C)CC[C@@H]12,Potency,[10],2.9 µM (active)
same,Potency,[2],2.05 µM (active)
C[C@@H]1O[C@@H](O[C@H]2[C@@H](OC(=O)[C@]34CCC(C)(C)CC3C3=CCC5[C@@]6(C)C[C@H](O)[C@H](O[C@@H]7O[C@H](CO)[C@@H](O)[C@H](O)[C@H]7O[C@@H]7OC[C@@H](O)[C@H](O)[C@H]7O)[C@@](C)(C(=O)O)C6CC[C@@]5(C)[C@]3(C)CC4)OC[C@H](O)[C@@H]2O)[C@H](O)[C@H](O)[C@H]1O[C@@H]1OC[C@@H](O)[C@H](O)[C@H]1O (stereo partly specified),Potency,[10],1.54 µM (active)
same,Potency,[2],2.18 µM (active)
